Screening data: PubChem, National Center for Advancing Translational Sciences (NCATS)
Cycloheximide cs: counter-screen hit for Shiga toxin inhibitors, cycloheximide | cell reporter, cycloheximide protein synthesis inhibition counterscreen | max response, % | actives 12% (n = 300,000); in the data active = max response mostly above about 13%, no sharp cut-off; inactive = mostly below about 14%; note: read at 38.3 µM for the half of the compounds with a filed dose; 0% is about no effect
LASV entry inh: inhibitors of Lassa virus binding or cell entry | Lassa virus pseudotype entry inhibition, cell reporter | Potency, µM (titrated, usually from 37.9 µM), inactives show at the top dose activity change, negative = inhibition, usual class: inhibitors | actives 1.2% (n = 300,000) | AID 540256; calls by dose curve; tested in HEK293 cells; note: potency is the fitted concentration of half-maximal effect; % is set by controls: 0 for no effect and ±100 for the full control effect; nearly all actives have a fitted effect of over 50% in size
Marburg entry inh: Marburg virus entry inhibition | Marburg virus pseudotyped entry inhibition, cell reporter | Potency, µM (doses to about 37.8 µM), for the others: at the highest dose activity change, negative = inhibition, actives largely listed as inhibitors | actives 1.8% (n = 300,000) | AID 540276; calls by dose curve; tested in HEK293 cells; note: potency is the fitted concentration of half-maximal effect; % is set by controls: 0 for no effect and ±100 for the full control effect
Pf growth 96h: P. falciparum growth inhibition at 96 hours. Potency, µM (doses to about 28.7 µM), for inactives: at the highest dose activity change, negative = inhibition, actives largely listed as inhibitors. actives 6.9% (n = 320,000). P. falciparum luciferase reporter growth, 96 h. AID 504834; note: potency is the fitted concentration of half-maximal effect; % is set by controls: 0 for no effect and ±100 for the full control effect
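Infected RBCs, 2% Hct / 0.05% parasitemia final; luciferase-reporter P. falciparum; cpd 96 h, 37 C, 5% CO2; luciferase detection reagent; luminescence.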
Shiga inhibitor: Shiga toxin inhibition; actives 9.2% (n = 290,000); inhibition, % at 38.7 µM; Vero cells, Shiga toxin protein synthesis inhibition reporter; in the data active = inhibition mostly above about 28%, no sharp cut-off; inactive = mostly below about 43%; note: 0% is about no effect
Pf growth 48h: P. falciparum growth inhibition at 48 hours (one generation). actives 5.9% (n = 310,000). P. falciparum luciferase growth in erythrocytes, 48 h. Potency, µM (top dose mostly 28.7 µM), inactives show top-dose activity change, negative = inhibition, actives largely listed as inhibitors; note: potency is the fitted concentration of half-maximal effect; % is set by controls: 0 for no effect and ±100 for the full control effect
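A one-generation exposure of luciferase-tagged malaria parasites in RPMI 1640/Albumax erythrocyte culture, 37 C and 5% CO2. Inhibition is inferred from decreased luminescence after adding detection reagent.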
Starred values were filed as active, the others as inactive; [ ] = another dose, or the depositor's remark. The list is not random: actives were taken first. Their share in the collection is about 19%. Unless noted, calls come from the whole dose curve; as a rule, active = well fitted inhibition curve with a large enough effect; inconclusive = small, poorly fitted or top-dose-only effect, or another doubt; inactive = no such curve, though single readings can be large or run the other way.

For O=C(CNC(=O)c1ccc(Br)o1)Nc1ccc(F)c(S(=O)(=O)N2CCOCC2)c1 the results were LASV entry inh 4%, Marburg entry inh 5%, Pf growth 96h inconclusive and Pf growth 48h inconclusive.
For Cn1c(=O)c([N+](=O)[O-])c(NCc2ccc3c(c2)OCO3)c2ccccc21 the results were Cycloheximide cs 10, LASV entry inh -19%[46.1 µM], Marburg entry inh 11%[46.1 µM], Pf growth 96h 3%, Shiga inhibitor 20 and Pf growth 48h 51%.
For Cc1cc(C)c2nc3nc(C)c(C)cc3c(N)c2c1 the results were Cycloheximide cs 20, LASV entry inh inconclusive, Marburg entry inh inconclusive, Pf growth 96h inconclusive, Shiga inhibitor 70* and Pf growth 48h 4.1µM*.
For COc1cc(OC)c(NC(=O)C2=C(C)C(=O)OC23CCCCCC3)cc1Cl the results were LASV entry inh -16%[46.1 µM].
`COc1cc(OC)c(NC(=O)Cc2cccs2)cc1Cl` gave Cycloheximide cs 2, LASV entry inh 12%, Marburg entry inh 0%, Pf growth 96h inconclusive, Shiga inhibitor -13 and Pf growth 48h 7%.
Screening CCOc1cc(Br)ccc1S(=O)(=O)N1CCC(C(N)=O)CC1 returned Cycloheximide cs -1, LASV entry inh -22%, Marburg entry inh 4%, Pf growth 96h inconclusive, Shiga inhibitor 3 and Pf growth 48h inconclusive.
CCOc1ccc(NC(=O)CSc2nc(-c3ccc(OC)cc3)nc3c2Cc2c(CO)cnc(C)c2O3)cc1 was read as LASV entry inh -1%[46.1 µM].
COc1ccc(CNc2nc3ccccc3n2C)c(O)c1 was read as Cycloheximide cs 39*, LASV entry inh inconclusive, Marburg entry inh 11µM*, Pf growth 96h -7%, Shiga inhibitor 69* and Pf growth 48h 0%.
For O=C1NC(c2cc3ccccc3nc2Cl)Nc2ccccc21 (stereo not given) the results were Cycloheximide cs -5, LASV entry inh inconclusive, Marburg entry inh 7%, Pf growth 96h 1.9µM*, Shiga inhibitor -6 and Pf growth 48h 2.9µM*.
`Cn1c(N)c(C(=O)COC(=O)C2(c3ccc(Cl)cc3)CCCC2)c(=O)n(C)c1=O` gave Cycloheximide cs 1, LASV entry inh -5%, Marburg entry inh inconclusive, Shiga inhibitor 23 and Pf growth 48h 3.7µM*.
Screening N#CCCn1cc(C(=O)Nc2ccc(C(=O)O)cc2)c(-c2cc3ccccc3o2)n1 returned Cycloheximide cs 1, LASV entry inh 23%[46.1 µM], Marburg entry inh -2%[46.1 µM], Pf growth 96h inconclusive, Shiga inhibitor -2 and Pf growth 48h -16%.
`CCc1ccc(OCCNc2cc(N3CCNC(C)C3)ccc2[N+](=O)[O-])cc1` (stereo not given) gave Pf growth 96h inconclusive and Pf growth 48h 4.7µM*.
C=C1[C@@H](C)C2[C@H](Cc3ccccc3)NC(=O)[C@]23OC(=O)CC[C@H](O)CCC[C@H](C)C/C=C/[C@H]3[C@@H]1O (stereo not given in full) was read as Cycloheximide cs -4, Pf growth 96h 0.37µM*, Shiga inhibitor -2 and Pf growth 48h 0.93µM*.
For O=C(Nc1ccccc1-c1ccccc1)c1cnccn1 the results were Cycloheximide cs 14*, LASV entry inh 17%, Marburg entry inh inconclusive, Pf growth 96h inconclusive and Shiga inhibitor 54.
Screening Nc1ccc(-c2ccc(N)c([N+](=O)[O-])c2)cc1[N+](=O)[O-] returned Cycloheximide cs 8, LASV entry inh 2%, Marburg entry inh -17%, Pf growth 96h 336%, Shiga inhibitor 36 and Pf growth 48h 73%.
Screening CC(=O)N1CCN=C1SCc1cccc(Cl)c1 returned Cycloheximide cs 1, Pf growth 96h inconclusive, Shiga inhibitor 2 and Pf growth 48h 4%.
For O=C(Cc1sc(-c2ccccc2)nc1-c1ccccc1)Nc1ccc(Cl)cc1 the results were Cycloheximide cs 4, LASV entry inh 3%, Marburg entry inh -7%, Pf growth 96h inconclusive and Shiga inhibitor -10.
Cc1cc(C)nc(SCC(=O)N/N=C/c2cc(C)n(-c3ccccc3C)c2C)n1 was read as Cycloheximide cs -2, LASV entry inh inconclusive, Marburg entry inh -1%, Pf growth 96h inconclusive, Shiga inhibitor 14 and Pf growth 48h 5.2µM*.
Screening O=C(NC(=O)c1ccc(Cl)cc1)OC1CCCCC1 returned Cycloheximide cs 48*, LASV entry inh 7%, Marburg entry inh 13%, Pf growth 96h 24%, Shiga inhibitor 63* and Pf growth 48h 13%.
For Cc1cccc(NC(=O)CN2CCN(C(=O)c3ccc(-c4nc5ccccc5s4)o3)CC2)c1C the results were LASV entry inh inconclusive, Marburg entry inh inconclusive, Pf growth 96h inconclusive and Pf growth 48h 5%.
`Cc1ccc(C)c(N2CCN(c3ncnc4c3nc3n4CCCCC3)CC2)c1` gave LASV entry inh -4%[46.1 µM].
COCC(C)NC(=O)c1cc2cccc([N+](=O)[O-])c2[nH]1 (stereo not given) was read as Cycloheximide cs 22, LASV entry inh -24%, Marburg entry inh 21%, Pf growth 96h inconclusive, Shiga inhibitor 17 and Pf growth 48h 5.2µM*.
COc1ccc(N2CCN(CCNC(=O)c3ccc4c(c3)[nH]c(=S)n3c5ccccc5nc43)CC2)cc1 was read as Cycloheximide cs -3, LASV entry inh -12%, Marburg entry inh inconclusive, Pf growth 96h 10µM*, Shiga inhibitor 4 and Pf growth 48h inconclusive.
`CCc1nnc(NC(=O)c2ccc(N3C(=O)CCC3=O)cc2)s1` gave Cycloheximide cs 16*, Pf growth 96h 46%, Shiga inhibitor 35 and Pf growth 48h 42%.
CCc1ccc2oc(-c3cc(N)ccc3Cl)nc2c1 was read as Cycloheximide cs 15*, LASV entry inh -7%, Marburg entry inh -27%, Pf growth 96h inconclusive, Shiga inhibitor 21 and Pf growth 48h 159%.
Screening O=C(NCc1cccnc1)/C(=C/c1ccc(-c2cccc(C(F)(F)F)c2)o1)NC(=O)c1ccccc1 returned Cycloheximide cs -3, LASV entry inh inconclusive, Marburg entry inh inconclusive, Pf growth 96h 135%, Shiga inhibitor -14 and Pf growth 48h -16%.
O=C(Cc1cccs1)NCc1ccc(Cl)cc1 was read as Cycloheximide cs 15*, LASV entry inh 10%[46.1 µM], Marburg entry inh 11%[46.1 µM], Pf growth 96h 0%, Shiga inhibitor 15 and Pf growth 48h 22%.
COc1ccc(OCc2cc(C(=O)NC(C)c3csc(C)n3)no2)c(Cl)c1 (stereo not given) was read as Cycloheximide cs 63*, Pf growth 96h 23%, Shiga inhibitor 62* and Pf growth 48h 39%.
For CCOC(=O)c1c(C)[nH]c(C(=O)COC(=O)CCSc2ccccc2)c1C the results were Cycloheximide cs 46*, LASV entry inh 13%, Marburg entry inh inconclusive, Pf growth 96h 119%, Shiga inhibitor 60* and Pf growth 48h 90%.
O=C(Nc1cccc(Br)c1)Nc1nc2c(s1)CCCCCC2 was read as LASV entry inh 4%[46.1 µM].
Screening Cc1cc(NC(=O)CSc2ccc3nnc(-c4cccs4)n3n2)no1 returned Cycloheximide cs -2, Pf growth 96h 2.3µM* and Shiga inhibitor 22.
Screening Cc1cc(C)c2[nH]c(=O)c(CN(C(=O)C3CCCO3)C3CCCC3)cc2c1 (stereo not given) returned Cycloheximide cs -8, Marburg entry inh -1%, Pf growth 96h 25%, Shiga inhibitor -9 and Pf growth 48h 10%.
